Compound activity (PubChem)
The list is not random: actives were taken first. Their share in the collection is about 21%.
IL1B secr inh – blocks inflammasome-driven IL-1 beta release. THP-1 LPS/ATP IL-1B secretion, AlphaLISA, 16 h; active compounds read low. activity change, % at 57.5 µM. 4.7% of 360,000 active. AID 743279; in the data active = activity change below about -50%; inconclusive = mostly about -30% to -49%
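Secreted IL-1B measured by AlphaLISA bead assay after 16 h compound exposure of THP-1 cells; compounds (final up to 57.5 uM) added 1 h before LPS (250 ng/mL) and ATP (1.25 mM) stimulation; lower signal means less secretion.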
TDP1 cell CPT – DT40-hTDP1 cell growth loss with CPT; chicken DT40 Tdp1-/-;hTDP1 cells + 20 nM CPT, ATP luminescence, 48 h; 12% of 420,000 active; Potency, µM (series often up to 46.2 µM), without a hit: at the highest dose activity change, negative = growth inhibition, actives largely listed as inhibitors; note: potency is the fitted concentration of half-maximal effect; nearly all actives have a fitted effect of over 55% in size
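Chicken DT40 Tdp1-/- cells stably complemented with human TDP1 were seeded at 400 cells/well in medium containing 20 nM camptothecin, exposed to pin-transferred compounds, and grown at 37 °C for at least 48 hr. Viability was read as ATP luminescence.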
ELG1 repair inh – inhibitors of ELG1-dependent DNA repair in HEK293T cells; HEK293T ELG1-luciferase reporter, luminescence, 16 h; DNA damage induced by 5-fluorouridine; Potency, µM (top dose mostly 46.1 µM), for inactives: at the top dose activity change, negative = inhibition, hits mostly inhibitors; 2.3% of 330,000 active; AID 504467; note: potency is the fitted concentration of half-maximal effect; nearly all actives have a fitted effect of over 55% in size
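HEK293T cells expressing luciferase-tagged ELG1 (2,000/well) received 5-Fluorouridine plus compound or DMSO for 16 hr at 37 °C. Luciferase was read by ONE-Glo luminescence after 30 min at room temperature.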
DT40 TDP1 no CPT – qHTS for Inhibitors of human tyrosyl-DNA phosphodiesterase 1 (TDP1): qHTS in cells in absence of CPT | DT40 Tdp1-/- hTDP1 cells, no CPT, ATP luminescence, 48 h | Potency, µM (top dose mostly 46.2 µM), for the others: at the top dose activity change, negative = growth inhibition, most hits filed as inhibitors | 15% of 420,000 active | AID 686978, 2013; note: potency is the fitted concentration of half-maximal effect; nearly all actives have a fitted effect of over 55% in size
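Growth of hTDP1-complemented DT40 Tdp1-knockout cells is measured by ATP luminescence after at least 48 hr compound exposure at 37 °C, with DMSO substituting for the 20 nM CPT used in the parallel screen.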
Gal4-VP16 FLuc – inhibits Gal4-VP16 luciferase reporter, ROR gamma counter-screen | 3.5% of 310,000 active | Drosophila S2 Gal4-VP16 UAS-luciferase, luminescence, 20 h | Potency, µM (series often up to 53.6 µM), for the others: top-dose activity, negative = inhibition, most hits filed as inhibitors | AID 2546;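 note: Gal4-VP16 expression switched on by copper sulfate through the metallothionein promoter; potency is the fitted concentration of half-maximal effect; nearly all actives have a fitted effect of over 50% in size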
RORg inh – ROR gamma (mouse) transcription inhibition. 5.4% of 310,000 active. Potency, µM (highest dose often 53.6 µM), without a hit: at the highest dose activity change, negative = inhibition, most hits filed as inhibitors. Drosophila S2 Gal4-RORgamma UAS-luciferase reporter, 20 h. AID 2551; note: potency is the fitted concentration of half-maximal effect; nearly all actives have a fitted effect of over 60% in size
Target sequence (P51450 whole entry, looked up, the tested form may be a part): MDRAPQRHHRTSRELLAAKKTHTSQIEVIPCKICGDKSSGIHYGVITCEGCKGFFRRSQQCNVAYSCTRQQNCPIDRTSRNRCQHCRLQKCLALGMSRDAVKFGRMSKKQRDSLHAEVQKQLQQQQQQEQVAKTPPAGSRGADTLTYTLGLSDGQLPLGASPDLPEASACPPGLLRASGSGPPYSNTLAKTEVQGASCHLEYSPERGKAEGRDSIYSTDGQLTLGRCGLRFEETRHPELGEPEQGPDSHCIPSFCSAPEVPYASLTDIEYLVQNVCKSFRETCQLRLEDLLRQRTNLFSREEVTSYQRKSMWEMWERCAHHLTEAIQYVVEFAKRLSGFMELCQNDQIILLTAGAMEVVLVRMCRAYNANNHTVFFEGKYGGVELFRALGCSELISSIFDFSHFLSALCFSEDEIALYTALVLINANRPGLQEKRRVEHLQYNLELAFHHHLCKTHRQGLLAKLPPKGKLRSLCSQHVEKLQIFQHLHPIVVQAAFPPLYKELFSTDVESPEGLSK
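Compounds are pin-transferred onto Drosophila Schneider cells expressing a copper-inducible Gal4–ROR gamma transactivation domain fusion. After 1 hr, copper sulfate is added to 700 uM final; luciferase is read 20 hr later.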
* marks the source's active call; other numbers are inactive results; ? = inconclusive; . = not tested or not shown; [ ] = dose if it differs, or a comment. Unless noted, calls come from the whole dose curve; as a rule, active = well fitted curve in the direction sought with a large enough effect; inconclusive = small, poorly fitted or top-dose-only effect, or another doubt; inactive = no such curve, though single readings can be large; an effect the other way counts as inactive or inconclusive. % is set by controls: 0 for no effect and ±100 for the full control effect.

SMILES	IL1B secr inh	TDP1 cell CPT	ELG1 repair inh	DT40 TDP1 no CPT	Gal4-VP16 FLuc	RORg inh
CC(=O)Nc1ccccc1OCCCN1CCC(C(O)(c2ccccc2)c2ccccc2)CC1	-3	?	.	?	.	.
COC(=O)[C@@]1(Cc2ccc(OC)cc2)[C@H]2c3cc(C(=O)N4CCCC4)n(Cc4nc5ccccc5[nH]4)c3C[C@H]2CN1C(=O)c1ccccc1	.	.	.	.	25%	?
CC1(C)CC(=O)C2=C(C1)NC(Nc1nc3ccccc3o1)=NC21CCCCC1	24	?	9%	23µM*	-2%	-7%
COCCn1c(N)c(N(Cc2ccccc2)C(=O)c2cc3ccccc3o2)c(=O)[nH]c1=O	13	16%	1%	0%	-3%	-1%
Cc1ccc(-c2cc(C(=O)N3CCN(c4ccc(F)cc4)CC3)c3ccccc3n2)o1	-4	?	0%	29µM*	-1%	?
COc1cn(CC(=O)Nc2ccc(C)cc2)c(CN2CCCCC2)cc1=O	.	10%	.	-14%	.	.
Cc1nc2c(cnn2CCO)c(=O)[nH]1	12	24%	.	-5%	.	.
COc1ccc(Cc2c(-c3ccccc3)nc3cc(C)c(Br)c(C)n23)c(C)c1	0	?	.	?	.	.
CCCCc1nnc(NC(=O)CCN2C(=O)C3CC=CCC3C2=O)s1 (stereo unspecified)	30	-7%	-4%	2%	.	.
CCCCC(C)Sc1nc2c([nH]1)c(=S)n(C)c(=O)n2C (stereo unspecified)	-99*	3.7µM*	.	5.2µM*	.	.
COc1ccccc1OCC(=O)Nc1cc(C(F)(F)F)ccc1-n1cncn1	-4	-4%	-13%	-30%	.	.
CC(C)[C@H](NS(=O)(=O)c1ccc2c(c1)OCCO2)C(=O)OCC(=O)Nc1cc(Cl)ccc1Cl	30	?	18µM*	29µM*	?	8%
C=CCN1c2ccccc2[C@]23C[C@@H](C(=O)OC)N(C(=O)c4cc(C)oc4C)C2=NC(C(=O)OC)=C(C(=O)OC)[C@H]13	-65*	?	?	?	-2%	21%
O=c1oc2ccccc2c(N2CCN(c3ccc(F)cc3)CC2)c1CN1CCCC1	.	?	.	16µM*	.	.
O=C(N[C@@H](Cc1ccccc1)C(=O)OCc1ccccc1)c1ccco1	-3	-1%	-6%	?	.	.
CCN(CC(=O)Nc1ccccc1C(F)(F)F)C(=O)/C=C/c1ccc(Cl)c([N+](=O)[O-])c1	-16	-5%	20%	-3%	.	.
COC(=O)c1sccc1-n1cc2c(c1-c1ccccc1)c(=O)n(C)c(=O)n2C	2	?	.	21µM*	.	.
O=C1c2ccccc2NC(c2ccc(Cl)cc2Cl)N1O (stereo unspecified)	57	?	-23%	16µM*	10µM*	3.5µM*
OCC1(Cc2cccc(Cl)c2)CCCN(Cc2ccc(F)c(F)c2)C1 (stereo unspecified)	-55*	23µM*	15%	?	-22%	-26%
Cc1ccc(S(=O)(=O)/N=C(/Nc2ccccc2C)c2ccccc2)cc1	-7	?	-16%	?	.	.
COC(=O)c1c(C)[nH]c(C(=O)N2CCN(c3ccc(OC)cc3)CC2)c1C	.	.	10%	.	-10%	21%
O=C(COc1ccccc1)NNc1nc2ccccc2s1	18	?	?	-28%	11µM*	5µM*
Cc1ccc2ccc3cccnc3c2n1	91	0.92µM*	.	1µM*	.	.
Cc1oc2ncnc(N3CCOCC3)c2c1C(=O)Nc1ccc(Br)cc1F	.	9%	.	-14%	.	.
O=C(CCCOc1ccccc1)N1CCN(c2ccc(F)cc2)CC1	-16	?	?	18µM*	2%	?
SMILES	IL1B secr inh	TDP1 cell CPT	ELG1 repair inh	DT40 TDP1 no CPT	Gal4-VP16 FLuc	RORg inh
Cc1cc(-c2ccc(C)c(S(=O)(=O)NCc3cccs3)c2)on1	.	12µM*	.	15µM*	.	.
COc1ccc([C@H]2Cc3cccc(O)c3C(=O)O2)cc1O	11	?	19%	-12%	.	.
CC(C)CCN1C(=O)c2ccc(C(=O)Nc3ccc(Br)cc3C(=O)O)cc2C1=O	12	-1%	-3%	0%	-6%	6%
COc1ccc(N2CCN(C(=O)c3ccc(-n4nc(C)cc4C)cc3)CC2)cc1	13	?	-19%	?	-12%	11%
Cc1cc(CSC(=N)N)c(CSC(=N)N)cc1C	-7	?	-1%	23µM*	0%	-6%
CN1OC[C@@H]2CN(C(=S)NCCc3ccccc3)[C@H](c3ccc(N4CCCCC4)cc3)C[C@@H]21	1	16µM*	.	?	.	.
O=C(COCc1cc(-c2ccc3c(c2)OCO3)on1)Nc1cc(Cl)ccc1O	.	-14%	.	?	.	.
CCC(C)(C)c1ccc(OCCCC[n+]2ccc(C)cc2)c(C(C)(C)CC)c1	-95*	2.3µM*	10µM*	1.2µM*	?	?
O=C(CC1C[C@H](C(=O)N2CCOCC2)[C@@]2(CCC3CCCC3)c3[nH]c4ccccc4c3CCN2C1=O)NCC12CC3CC(CC(C3)C1)C2 (stereo partly specified)	?	16µM*	-17%	16µM*	.	.
Cc1c(Cl)cccc1Nc1nn2c(=O)c3ccc(C(=O)NCCC4=CCCCC4)cc3nc2s1	.	?	.	4.6µM*	.	.
CCn1ccnc1CN1CCc2c([nH]c3ccccc23)C1CC(C)C (stereo unspecified)	-4	?	23µM*	16µM*	7.9µM*	3.2µM*
COc1ccc(-c2cnc3c(NC(C)=O)cc(-c4ccc(C(=O)N5CCOCC5)cc4)cn23)cc1OC	?	?	.	23µM*	.	.
CCN1CCC(N(Cc2cccc(OC)c2)C(=O)Nc2cccc(C(F)(F)F)c2)CC1	.	?	.	21µM*	.	.
Nc1nc(N)c2ncc(C(=O)CCc3ccccc3)nc2n1	19	13µM*	-16%	?	-18%	6%
COc1ccc(NC(=S)NNS(=O)(=O)c2ccc3ccccc3c2)c(OC)c1	18	-11%	-10%	?	9%	-4%
CCCc1cc(C(=O)NNC(=S)NCc2ccccc2)cs1	38	?	.	?	?	4.5µM*
Cc1c(-c2ccccc2)[nH]n2c(=O)c3c(nc12)CCCC3	-24	1%	?	-5%	?	12%
C[C@@H]1CCCCO[C@H](CN(C)C(=O)Nc2cccc3ccccc23)[C@@H](C)CN([C@H](C)CO)C(=O)c2cc(N(C)C)ccc2O1	6	15µM*	.	9.2µM*	.	.
Cc1ccc(/C=C/c2nc3ccccc3[nH]2)o1	-73*	23µM*	?	16µM*	-11%	11µM*
